Records with an inconclusive call do not appear. A number with no mark means an inactive call. Active and inactive are the calls of the source. Unless noted, the call rests on the fitted dose curve; in most records, active means well fitted curve in the direction sought with a large enough effect in the repeat runs; inconclusive means weak or mixed curves; inactive means no such curve, though single readings can be large; an effect the other way counts as inactive or inconclusive.

Test [1] has as its target Retinoic acid receptor RXR-alpha (Homo sapiens) (UniProt P19793). Briefly: qHTS assay to identify small molecule agonists of the RXR signaling pathway (AID 1159527; calls by dose curve; further: nearly all actives have a fitted effect of over 35% in size; further: potency means the concentration at half of the fitted maximal effect). The gist of the method:
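Agonist-mode beta-lactamase reporter assay: HEK 293T RXR-alpha-UAS-bla cells treated 16 hr at 37 C with compounds, 9-cis retinoic acid as positive control. LiveBLAzer FRET substrate, 405 nm excitation, 460/530 nm emission.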
(In qHTS, concentration-response curves come from the screen itself.)

A short description of test [2]: qHTS assay to identify small molecule agonists of the RXR signaling pathway - cell viability counter screen (AID 1159529). Further: series mostly up to about 77 µM; nearly all actives have a fitted effect of over 50% in size. The gist of the method:
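CellTiter-Glo luminescence gave viability in the wells also read for beta-lactamase. Cells (RXR-alpha-UAS-bla HEK 293T, 2% charcoal-stripped FBS medium) had 5 hr plating, then 16 hr compound exposure at 37 C; tetraoctyl ammonium bromide served as positive control.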

Test [3] is described as follows: qHTS assay to identify small molecule antagonists of the estrogen related receptor (ERR) signaling pathway from Tox21 library - cell viability counter screen (AID 1224834). Further: nearly all actives have a fitted effect of over 30% in size. The gist of the method: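 Compounds in DMSO were pinned onto ERR cells that had been incubated for 6 h, and the plates were held at 37 C for 17.5 h. CellTiter-Fluor reagent was then added and fluorescence was measured after 30 min.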

For test [4], the target named is Luciferin 4-monooxygenase (Photinus pyralis) (UniProt P08659). Briefly: qHTS assay to identify small molecule inhibitors of firefly luciferase (AID 1224835). Further: nearly all actives have a fitted effect of over 25% in size. Further: potency means the concentration at half of the fitted maximal effect. The gist of the method: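 Biochemical qHTS: compounds run as interplate titrations against purified firefly enzyme, with D-luciferin and ATP each at its KM concentration. Light output recorded by CCD imaging.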

Test [5] can be described thus: qHTS assay to identify small molecule agonists of the constitutive androstane receptor (CAR) signaling pathway - cell viability counter screen (AID 1224836). Further: series mostly up to about 92 µM; nearly all actives have a fitted effect of over 45% in size. A digest of the protocol:
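Cell viability multiplexed with the CAR agonist screen: CellTiter-Fluor fluorescence after 23 hr at 37 C. HepG2-CYP2B6-hCAR cells got compounds at 15 concentrations with PK11195 at 0.75 uM final.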

A short description of test [6]: qHTS assay to identify small molecule antagonists of the constitutive androstane receptor (CAR) signaling pathway - cell viability counter screen (AID 1224837). Further: series mostly up to about 92 µM; nearly all actives have a fitted effect of over 45% in size. A digest of the protocol:
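Cells are seeded, rested 4 hr at 37 C/5% CO2, dosed with compound (15-point series) and 50 nM CITCO, incubated a further 23 hr, and then CellTiter-Fluor reagent is added before fluorescence is read. The line is HepG2 with stable hCAR and CYP2B6-2.2kb.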

For test [7], the target named is Nuclear receptor subfamily 1 group I member 3 (Homo sapiens) (UniProt Q14994). Briefly: qHTS assay to identify small molecule antagonists of the constitutive androstane receptor (CAR) signaling pathway (AID 1224838).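 Further: HepG2 cells stably expressing hCAR with CYP2B6 luciferase reporter stimulated by CITCO; nearly all actives have a fitted effect of over 40% in size.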 The gist of the method: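 Luminescence from a CYP2B6-2.2kb promoter reporter in hCAR-expressing HepG2 cells reflects CAR signaling. Cells received compounds at 15 concentrations and 50 nM CITCO (final), then incubated 24 h at 37 C/5% CO2.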

The target is the same in test [8]. Briefly: qHTS assay to identify small molecule agonists of the constitutive androstane receptor (CAR) signaling pathway (AID 1224839). Further: nearly all actives have a fitted effect of over 15% in size. Further: potency means the concentration at half of the fitted maximal effect.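 On activation: HepG2 cells stably carrying human CAR and a CYP2B6 luciferase reporter; series mostly up to about 92 µM.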 A digest of the protocol:
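Luminescent ONE-Glo read-out after 24 hr, 37 C exposure of double-stable HepG2-CYP2B6-hCAR reporter cells to a 15-point compound series, in the presence of 0.75 uM PK11195 (final).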

Test [9] in a line: qHTS assay to identify small molecule antagonists of the estrogen related receptor signaling pathway with the pleiotropic PPARgamma coactivator (PGC) from Tox21 10K library - cell viability counter screen (AID 1224840; active means well fitted cell-killing curve with a large enough effect in the repeat runs, not every such curve was filed as active; further: nearly all actives have a fitted effect of over 40% in size). A digest of the protocol: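 Cell viability is measured by CellTiter-Fluor fluorescence in PGC/ERR cells that receive compounds after a 6-hour attachment period and are then incubated 17.5 hours at 37 C.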

Test [10] in a line: qHTS assay to identify small molecule antagonists of the retinoid acid receptor (RAR) signaling pathway - cell viability counter screen (AID 1159551). Further: nearly all actives have a fitted effect of over 35% in size. A digest of the protocol:
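ATP-based viability, C3RL4 cells, 6 h at 37 C with 1 uM final retinol co-added after compound; luminescence read 30 min post CellTiter-Glo, RT.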

Test [11] can be described thus: qHTS assay to identify small molecule antagonists of the retinoic acid receptor (RAR) signaling pathway (AID 1159552; further: nearly all actives have a fitted effect of over 50% in size). A digest of the protocol:
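Luminescent RARE reporter read-out in C3RL4 cells: 6 hr co-treatment at 37 C of test compounds with retinol at 1 uM final. Cells plated overnight beforehand; luciferase reagent incubated 30 min at room temperature before reading.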

Test [12] is described as follows: qHTS assay to identify small molecule agonists of the retinoic acid receptor (RAR) signaling pathway (AID 1159553). Further: potency means the concentration at half of the fitted maximal effect. A digest of the protocol: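 Quantitative high-throughput format: the Tox21 10K library was tested on C3RL4 RARE-luciferase cells for 6 hr at 37 C and 5% CO2, with luminescence measured after a 30 min room-temperature reagent step.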
Test [13] is described as follows: qHTS assay to identify small molecule antagonists of the estrogen related receptor (ERR) signaling pathway - cell viability counter screen (AID 1224818). Further: series mostly up to about 46 µM. The gist of the method: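 Quantitative high-throughput viability counter screen in ERR cells. Compounds (DMSO) incubated 17.5 h at 37 C; read-out was CellTiter-Fluor fluorescence.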
Test [14] in a line: qHTS assay to identify small molecule antagonists of the estrogen related receptor signaling pathway with the pleiotropic PPARgamma coactivator (PGC) cell viability counter screen (AID 1224822; further: series mostly up to about 46 µM). A digest of the protocol: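 Cytotoxicity in the PGC/ERR cell line is assessed with CellTiter-Fluor, read as fluorescence intensity 30 min after reagent addition, following 17.5 h compound treatment at 37 C.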

Test [15] can be described thus: qHTS assay to identify small molecule antagonists of the estrogen related receptor signaling pathway with the pleiotropic PPARgamma coactivator (PGC) from Tox21 10K library (AID 1224841; call rule not given here; further: series mostly up to about 92 µM; actives are mostly falling curves and most rising ones were filed inactive; nearly all actives have a fitted effect of over 50% in size). The gist of the method: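 Cells stably carrying the PGC/ERR reporter, seeded at 2,000 per well, received pin-transferred compounds 6 h post-plating. Exposure lasted 18 h at 37 C. Signal: One-Glo luminescence.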

Test [16] can be described thus: qHTS assay to identify small molecule agonists of the estrogen related receptor signaling pathway with the pleiotropic PPARgamma coactivator (PGC) from Tox21 10K library (AID 1224842). Further: nearly all actives have a fitted effect of over 15% in size. A digest of the protocol:
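PGC/ERR reporter cell line, 2,000 cells per well, incubated 6 h at 37 C before 23 nL compound in DMSO was added. After 18 h at 37 C, One-Glo luminescence read following 30 min at room temperature.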
On the % scale 0 is the no-effect control and ±100 the full control effect.

Chain of Luciferin 4-monooxygenase (Photinus pyralis) (P08659 whole entry, looked up): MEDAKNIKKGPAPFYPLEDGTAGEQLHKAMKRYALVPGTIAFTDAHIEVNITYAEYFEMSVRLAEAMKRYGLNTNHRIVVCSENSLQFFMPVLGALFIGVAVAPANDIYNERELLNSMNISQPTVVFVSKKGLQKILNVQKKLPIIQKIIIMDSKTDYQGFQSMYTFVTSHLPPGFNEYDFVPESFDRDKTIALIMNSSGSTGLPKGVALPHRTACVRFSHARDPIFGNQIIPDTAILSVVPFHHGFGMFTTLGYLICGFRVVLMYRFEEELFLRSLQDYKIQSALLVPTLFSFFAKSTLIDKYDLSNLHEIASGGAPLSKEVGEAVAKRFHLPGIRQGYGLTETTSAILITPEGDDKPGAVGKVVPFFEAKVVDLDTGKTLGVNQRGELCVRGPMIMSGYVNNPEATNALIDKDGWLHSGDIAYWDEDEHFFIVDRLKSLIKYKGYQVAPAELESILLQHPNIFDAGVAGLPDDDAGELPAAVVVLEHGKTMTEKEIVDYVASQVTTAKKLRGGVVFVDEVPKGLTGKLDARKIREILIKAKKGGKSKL
Chain of Nuclear receptor subfamily 1 group I member 3 (Homo sapiens) (Q14994 whole entry, looked up): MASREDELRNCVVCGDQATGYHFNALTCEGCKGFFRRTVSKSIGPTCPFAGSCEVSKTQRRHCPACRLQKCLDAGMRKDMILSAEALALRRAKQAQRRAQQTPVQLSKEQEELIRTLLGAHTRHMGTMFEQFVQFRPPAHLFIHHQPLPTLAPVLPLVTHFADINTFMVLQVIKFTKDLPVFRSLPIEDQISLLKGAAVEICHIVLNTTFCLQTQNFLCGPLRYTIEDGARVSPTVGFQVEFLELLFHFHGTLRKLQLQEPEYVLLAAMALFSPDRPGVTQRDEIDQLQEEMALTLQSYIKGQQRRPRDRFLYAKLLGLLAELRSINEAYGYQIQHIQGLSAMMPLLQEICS
Chain of Retinoic acid receptor RXR-alpha (Homo sapiens) (P19793 whole entry, looked up): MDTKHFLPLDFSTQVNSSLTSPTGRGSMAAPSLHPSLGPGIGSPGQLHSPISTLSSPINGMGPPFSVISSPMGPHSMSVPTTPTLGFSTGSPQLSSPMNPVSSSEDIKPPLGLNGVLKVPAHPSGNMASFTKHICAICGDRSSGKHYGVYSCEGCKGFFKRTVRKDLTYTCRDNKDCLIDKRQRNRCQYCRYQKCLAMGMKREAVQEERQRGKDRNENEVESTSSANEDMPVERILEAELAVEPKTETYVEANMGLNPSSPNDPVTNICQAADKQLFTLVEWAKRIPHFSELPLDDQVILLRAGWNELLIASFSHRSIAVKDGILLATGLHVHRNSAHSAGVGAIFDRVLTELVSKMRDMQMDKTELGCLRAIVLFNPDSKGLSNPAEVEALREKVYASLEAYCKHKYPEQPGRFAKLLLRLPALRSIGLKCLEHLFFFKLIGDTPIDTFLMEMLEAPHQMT

As to `C=C(C)[C@H]1CC=C(C)CC1`, the Potency result in test [1], in test [2], in test [3], in test [4], in test [7] and in [8] was “inactive” in each case. The molecule was called inactive in [5], in [6] and in [9].
Regarding `Cn1ccc2cc3c(cc21)CCN3C(=O)Nc1cccnc1`, the activation in test [1] is 14.3% [at 15.8 µM]. In addition, the activity change, negative = cytotoxicity is -1.31% [at 19 µM] in [10] and -15.3% [at 19 µM] in [6]. Also, the activity, negative = inhibition in test [11] was 169% [at 19 µM]; in test [7], 213% [at 19 µM]. The results for the Potency in [12], in [4] and in test [8] were 2.31 µM (active), 3.79 µM (active) and 1.64 µM (active), respectively. Besides, the outcome in test [13] and in test [14] was inactive. Further, the viability change, negative = cytotoxic was -0.1% [at 19 µM] in test [5] and -15.1% [at 19 µM] in test [9].
Consider `NC1CCN(c2cccc(Cl)n2)CC1`, for which the Potency result in [1], in test [11], in test [12], in test [3], in test [4] and in [7] was “inactive” in each case. In addition, the Potency entry in test [8] is “inactive”. Also, the result in [10], in test [5], in test [6] and in test [9] was inactive.
Regarding `CCn1c(=O)c2c(nc(/C=C/c3ccc(OC)c(OC)c3)n2C)n(CC)c1=O`, the Potency result in test [1], in test [2], in test [4], in test [7], in test [8] and in test [15] was “inactive” each time. For the same molecule, the Potency entry in test [16] was “inactive”. Besides, the molecule was classed as inactive in test [5], in test [6] and in test [9].
`CNc1ncnc2nc[nH]c12`: the Potency entry in test [1], in [2], in [11], in test [3], in [4] and in test [15] was “inactive” each time. Besides, the Potency entry in test [16] is “inactive”. Further, the outcome in test [6] and in test [9] was inactive.
For the molecule `CCCCCCC(CCCCCCCCCCC(=O)OCC(COC(C)=O)OC(C)=O)OC(C)=O` (centres undefined), the Potency entry in [1], in test [2], in test [3] and in [4] was “inactive” throughout. In addition, the outcome in test [5], in test [6] and in test [9] was inactive.
As for `Nc1ccc2cc(S(=O)(=O)O)ccc2c1`, the Potency entry in test [1], in test [2], in [3], in test [7] and in test [8] was “inactive” in each case. Moreover, the molecule was called inactive in [5], in test [6] and in [9].
Turning to `CCn1cc(C(=O)O)c(=O)c2cc(F)c(N3CCN(C)CC3)cc21`, the activation in test [1] was 8.93% [at 15.8 µM]. Moreover, the results for the activity change, negative = cytotoxicity in test [2] and in [6] were 6.61% [at 15.8 µM] and 2.92% [at 19 µM], respectively. The viability change, negative = cytotoxic was 3.25% [at 19 µM] in test [3] and 8.09% [at 19 µM] in test [9].
Regarding `O=C(CCOCCOCCOCCOCCC(=O)Nc1c(I)cc(I)c(C(=O)O)c1I)Nc1c(I)cc(I)c(C(=O)O)c1I`, the Potency result in [1], in [2], in test [11], in test [12], in test [3] and in test [4] was “inactive” in each case. In addition, the molecule was classed as inactive in test [5], in test [6] and in test [9].
With `CC1(C)SC(C)(C)SC(C)(C)S1`, the Potency entry in test [1], in test [2], in [3], in test [4] and in test [15] was “inactive” each time. Besides, the molecule was classed as inactive in test [5], in test [6] and in [9].
On to `CCN1CCCC1CNC(=O)c1cc(S(N)(=O)=O)ccc1OC` (centres undefined), for which, in test [1], the Potency is 43.6 µM (active). Moreover, the molecule was classed as inactive in [10], in [13], in [14], in [5], in test [6] and in [9]. The Potency result in test [11], in [12], in test [3], in test [4], in test [7] and in test [8] was “inactive” in each case.
Regarding `C=CCn1c(=O)n([C@@H]2O[C@H](CO)[C@@H](O)[C@H]2O)c2nc(N)[nH]c(=O)c21`, the Potency result in [1], in [2], in [3] and in test [4] was “inactive” each time. For the same molecule, the molecule was classed as inactive in test [5], in test [6] and in test [9].
Consider `CC12CCC(CC1=O)C2(C)C` (centres undefined), for which the Potency result in test [1], in [2], in test [11], in test [12], in test [3] and in test [4] was “inactive” in each case. Further, the Potency entry in [7], in test [8] and in test [15] was “inactive” in each case. Also, the outcome in test [6] and in [9] was inactive.

Values taken from PubChem BioAssay (Tox21).
